PAFAH1B2 FP inh: blocks human PAF acetylhydrolase 1b catalytic subunit 2 | AID 492953 | inhibition, % at 3.39 µM | hit rate 1.2% among 340,000 | recombinant PAFAH1B2, FP-rhodamine activity probe, fluorescence polarization;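 active = inhibition above the mean of all tested compounds plus 3 SD, cut at about 24% in these data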;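 note: 0% = enzyme with DMSO and 100% = wells lacking PAFAH1B2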
Target sequence (P68402 whole entry, looked up): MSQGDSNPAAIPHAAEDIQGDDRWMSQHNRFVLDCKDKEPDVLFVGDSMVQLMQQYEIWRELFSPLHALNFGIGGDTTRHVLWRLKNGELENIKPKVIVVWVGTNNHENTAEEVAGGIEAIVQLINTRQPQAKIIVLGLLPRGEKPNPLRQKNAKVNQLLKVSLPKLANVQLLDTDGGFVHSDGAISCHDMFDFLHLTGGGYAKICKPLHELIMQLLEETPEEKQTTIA
PAFAH1B3 FP inh: inhibitors of human PAFAH1B3; hit rate 0.28% among 340,000; inhibition, % at 3.39 µM; Q15102; recombinant PAFAH1B3, FP-rhodamine probe, fluorescence polarization;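 active = inhibition above the screen-wide average of all tested compounds plus 3 SD, cut at about 25% in these data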;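 note: 0% = enzyme with DMSO only and 100% = wells lacking PAFAH1B3 protein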
PKA-R2B act: activators of human PKA-R2B complex | activation, % at 11.4 µM | hit rate 0.079% among 340,000 | PKA-R2B holoenzyme dissociation, Cy5-IP20 fluorescence polarization; R2B truncated from residue 108, S112A mutant; 0% DMSO only, 100% 113 µM cGMP | P22694+P31323;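 active = activation above a cutoff set at the mean over all compounds plus 3 SD, cut at about 18% in these data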;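 note: higher means more holoenzyme dissociation and a rise in polarization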
Target sequence (P31323 whole entry, looked up, other chains not shown, the tested form may be a part): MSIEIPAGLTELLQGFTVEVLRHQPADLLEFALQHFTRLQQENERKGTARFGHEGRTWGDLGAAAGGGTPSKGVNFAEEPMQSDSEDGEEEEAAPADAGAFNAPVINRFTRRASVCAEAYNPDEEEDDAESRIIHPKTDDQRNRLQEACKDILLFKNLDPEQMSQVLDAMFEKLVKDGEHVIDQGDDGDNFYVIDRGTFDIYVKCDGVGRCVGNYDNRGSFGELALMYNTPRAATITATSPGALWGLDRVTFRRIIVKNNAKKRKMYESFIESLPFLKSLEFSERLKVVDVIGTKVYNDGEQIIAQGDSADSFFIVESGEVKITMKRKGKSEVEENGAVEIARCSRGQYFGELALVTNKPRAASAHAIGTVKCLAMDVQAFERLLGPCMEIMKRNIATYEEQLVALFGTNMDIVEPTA
PKA-R1A act: activators of PKA-R1A complex | P00514+P68181 | PKA-R1A dissociation, Cy5-IP20 fluorescence polarization; scaled: DMSO 0%, 113 µM cGMP 100% | activation, % at 11.4 µM | hit rate 0.083% among 340,000 | AID 504707;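 active = percent activation above the mean of all tested compounds plus 3 SD, cut at about 19% in these data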;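 note: higher means more PKAc released from R1A so a rise in polarization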
PAFAH2 FP inh: inhibitors of human PAFAH2; Q99487; recombinant PAFAH2, FP-rhodamine activity probe, fluorescence polarization; inhibition, % at 3.39 µM; hit rate 0.99% among 340,000;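 active = inhibition above the mean over all tested compounds plus 3 SD, cut at about 30% in these data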;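 note: inhibitors block probe labeling of enzyme so polarization drops; 0% = enzyme with DMSO and 100% = wells lacking PAFAH2 protein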
pPAFAH FP inh: inhibitors of human plasma PAF acetylhydrolase (pPAFAH); Q13093; recombinant pPAFAH, FP-rhodamine probe fluorescence polarization; inhibition, % at 3.39 µM; hit rate 1.5% among 330,000;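 active = inhibition above the mean inhibition across the screen plus 3 SD, cut at about 25% in these data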;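 note: inhibitors block binding of the rhodamine activity-based probe so polarization drops; 0% = enzyme with DMSO and 100% = wells lacking pPAFAH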
pPAFAH confirm: confirmation of human plasma PAF acetylhydrolase (pPAFAH) inhibitors | inhibition, % at 3.39 µM | hit rate 72% among 2,300 | shares compounds with pPAFAH FP inh | recombinant pPAFAH, FP-Rh probe fluorescence polarization;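 active = mean inhibition of the triplicate above the hit cutoff set for the earlier primary screen, cut at about 25% in these data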;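 note: 0% = enzyme with DMSO and 100% = wells lacking pPAFAH enzyme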
Starred values were filed as active, the others as inactive; . = no result given. Most compounds without a hit are left out; they make up all but 2.6% or so of the library.

SMILES	PAFAH1B2 FP inh	PAFAH1B3 FP inh	PKA-R2B act	PKA-R1A act	PAFAH2 FP inh	pPAFAH FP inh	pPAFAH confirm
CN(C)CCSCc1nnc2n1-c1ccc(Cl)cc1C(c1ccccc1Cl)=NC2	5.1	9.7	-11.8	-1.7	-0.8	-2.3	.
CCN(CC)c1ccc(N=Cc2c(O)n(Cc3ccco3)c(=O)[nH]c2=O)cc1	3.4	6.7	-6.5	-8.1	10.2	46.1*	0.2
CSCc1nnc2n1-c1ccc(Cl)cc1C(c1ccccc1)=NC2	-3.3	6.9	-24.9	4.7	0.4	-1.0	.
COc1cc(/C=C/c2nc3ccccc3c(=O)n2-c2ccc(O)cc2)ccc1O	5.9	6.4	-4.6	-0.2	2.9	6.2	.
CC(Cc1ccccc1Sc1ccc(O)cc1)N(C)C (stereo not given)	2.1	-1.1	7.6	-6.9	13.1	5.6	.
O=C(COC(=O)Cc1ccccc1)Nc1cc(S(=O)(=O)N2CCOCC2)ccc1N1CCCC1	4.0	2.3	0.1	-9.0	8.6	39.4*	38.9*
CN(C)C(=O)Oc1c(Cl)cc(Cl)c2cccnc12	1.8	4.5	-0.8	3.7	-0.1	5.8	.
N#CCP(=S)(c1ccccc1)c1ccccc1	-5.3	-6.2	-4.4	-7.2	-1.1	-2.0	.
O=C(Nc1ccc(Cl)cc1C(=O)c1ccccc1)c1ccccc1	-1.2	0.8	0.9	-4.2	4.4	28.7*	.
CC12CC3CC(C)(C1)CC(N)(C3)C2	1.9	-0.1	3.1	4.0	9.7	-2.4	.
CN(C)C(=O)Oc1noc2cc(Cl)ccc12	0.3	2.1	8.0	-3.7	41.4*	43.1*	52.4*
O=C(c1cccs1)c1cn(Cc2ccccc2Cl)c2ccccc12	-4.9	-5.5	-9.8	-2.8	-8.8	70.7*	70.8*
COc1ccc(-n2c(/C=C/c3ccc(O)c(O)c3)nc3ccccc3c2=O)cc1	-1.9	4.4	-8.0	-7.9	5.2	37.0*	46.1*
CCC(=NCc1ccco1)c1c(O)n(-c2ccccc2C)c(=O)[nH]c1=O	4.4	-5.0	2.5	-0.1	1.4	1.4	.
O=C(O)C1C2CCC(O2)C1C(=O)Nc1ccc(Cl)cc1 (stereo not given)	.	.	.	.	.	0.2	.
O=C(Nc1ccccc1)N1CCC2(CC1)OCCO2	4.7	-8.9	-1.9	-8.7	1.0	-2.9	.
COC(=O)C1=C(c2cccc(OCc3ccccc3)c2)C[C@@H]2CC[C@H]1N2C(=O)NCc1ccc([N+](=O)[O-])cc1	13.8	8.4	-1.2	-9.4	-3.0	3.7	.
N#Cc1ccccc1Cn1cc(C(=O)c2ccccc2F)c2ccccc21	-5.6	4.6	-2.9	13.0	-1.9	72.0*	79.5*
Oc1cc2c(cc1CN1CCN(c3ccccc3F)CC1)OCO2	-1.6	2.0	3.8	-2.9	6.5	6.1	.
O=[N+]([O-])c1cc(O)c(O)c([N+](=O)[O-])c1	16.2	16.4	-8.1	-3.0	36.9*	37.1*	70.1*
N#Cc1ccccc1Cn1cc(C(=O)c2cccs2)c2ccccc21	-3.4	1.7	-6.1	-6.8	-4.5	72.1*	74.5*
CCN(CC)P(=O)(c1nccn1C)N(CC)CC	5.2	3.4	8.7	-4.8	1.8	1.0	.
CCC(C)/C=C(C)/C=C/C1=CC2=C(Cl)C(=O)C(C)(OC(C)=O)C(=O)C2=CO1 (stereo not given)	20.6	17.1	11.9	-1.5	22.3	32.2*	.
CC1CCN(S(=O)(=O)c2ccc(NN=C(C#N)C#N)cc2)CC1	.	.	.	.	.	8.7	.
O=C(N/N=C/c1c(O)n(CCC2=CCCCC2)c(=S)[nH]c1=O)c1ccccc1	29.5*	15.2	-7.0	-0.1	-0.7	52.0*	42.1*
SMILES	PAFAH1B2 FP inh	PAFAH1B3 FP inh	PKA-R2B act	PKA-R1A act	PAFAH2 FP inh	pPAFAH FP inh	pPAFAH confirm
O=C(COC(=O)Cc1ccccc1)Nc1ccc(SC(F)F)cc1	2.5	18.0	-15.2	-1.8	2.4	36.2*	28.6*
CC(C)NC(=O)Cn1cc(C(=O)c2ccccc2F)c2ccccc21	0.6	-6.5	-3.3	4.9	-8.8	0.4	.
Cc1ccc(CS(=O)(=O)Cc2ccc(C(=O)N3CCC4(CC3)OCCO4)o2)cc1	3.4	1.5	5.6	0.2	12.1	40.3*	32.4*
O=[N+]([O-])c1ccc(O)c([N+](=O)[O-])c1	7.3	8.1	4.3	5.9	0.6	2.0	.
CC[C@H](C)/C=C(C)/C=C/C1=CC2=C(Cl)C(=O)[C@@](C)(OC(C)=O)C(=O)C2=CO1	15.8	12.4	-7.7	-1.7	45.3*	79.5*	79.3*
N#CC(C#N)=NNc1ccc(S(N)(=O)=O)cc1	1.9	32.3*	4.3	1.2	8.7	29.6*	.
O=c1c2ccccc2nc(CNCC2CCCO2)n1-c1ccc(F)cc1 (stereo not given)	0.4	4.1	13.7	4.1	-1.2	-2.5	.
Cc1ccc(S(=O)(=O)Cc2ccc(C(=O)N3CCC4(CC3)OCCO4)o2)cc1	5.0	5.1	-5.8	2.0	10.7	0.0	.
Oc1c(Br)cc(Br)cc1Br	3.6	1.8	-1.3	1.1	1.1	3.1	.
Clc1cccc(CN2CCCCC2c2cccnc2)c1 (stereo not given)	6.6	-0.1	6.4	-0.4	-1.1	2.3	.
C=C[C@H]1CN2CC[C@H]1C[C@@H]2[C@@H](O)c1ccnc2ccccc12	6.2	9.6	3.6	7.1	-2.6	0.6	.
CCN(CC)c1ccc(N=Cc2c(O)n(CCc3ccc(OC)c(OC)c3)c(=O)[nH]c2=O)cc1	0.6	-1.0	-1.5	2.5	3.4	19.0	.
Cc1ccc(CN2C(=O)CN=C(c3ccccc3)c3ccccc32)cc1	28.1*	1.1	-0.2	-3.1	9.5	0.3	.
CCN(CCO)c1ccc(N=Cc2c(O)n(C)c(=S)[nH]c2=O)cc1	.	.	.	.	.	37.2*	3.5
CC(C)CN(CC(C)C)c1ccc(C=C2C(=O)NC(=S)NC2=O)cc1[N+](=O)[O-]	34.2*	0.0	-8.1	-10.5	38.4*	11.1	.
CCN(CC)c1ccc(N=Cc2c(O)n(-c3cc(OC)ccc3OC)c(=O)[nH]c2=O)cc1	6.5	0.1	-8.6	-17.2	-7.2	37.9*	7.7
CCOC(=O)C1(CCc2ccccc2)CCN(C(C)CSC)CC1 (stereo not given)	7.5	3.5	0.0	2.6	3.2	2.1	.
CN(C)C1C(=O)C(C(N)=O)=C(O)C2(O)C(=O)C3=C(O)c4c(O)cccc4C(C)(O)C3C(O)C12 (stereo not given)	10.0	25.6*	-2.8	-6.4	26.2	73.0*	7.1
Oc1c(Br)c(Br)c(Br)c(Br)c1Br	41.3*	13.8	5.2	9.5	27.4	32.4*	.
O=C(N/N=C/c1c(O)n(CCC2=CCCCC2)c(=O)[nH]c1=O)c1ccccc1	11.5	4.0	1.5	-1.3	9.0	10.1	.

Compound activity from PubChem.
